Among the data in the supplement of paper PMC7156485 are cell number and H1.0 immunofluorescence intensity values, retold here.

Common to all, as to conditions: concentration: 10 µM; 24 h
Experiment [1] concerns HCC1569. The experiment in a line: cell number relative to DMSO (% of DMSO); higher = more cells (less growth inhibition / toxicity). Put shortly:
(§1)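 HCC1569 and TDF cells (800 per well, 384-well plates, RPMI with 10% FBS) were treated with compounds at 10 µM for 24 h at 37 °C, in triplicate. Cells were fixed in 3.7% formaldehyde and stained with a rabbit anti-H1.0 antibody, an AlexaFluor 647 secondary and DAPI; six fields per well were imaged at ×10. H1.0 nuclear intensity or cell number is expressed as percent of the plate DMSO control, taking the median of replicates. HCC1569 values were smoothed for positional effects.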

In experiment [2] the test system is TDF. Described as above. The method in brief: as §1
In experiment [3] the test system is TDF. The experiment in a line: H1.0 immunofluorescence intensity relative to DMSO (% of DMSO); higher = stronger H1.0 induction, active = 120 or more. Put shortly:
as §1

The subject of experiment [4] is HCC1569. The experiment in a line: H1.0 immunofluorescence intensity relative to DMSO (% of DMSO); higher = stronger H1.0 induction, active = 140 or more. Put shortly:
as §1

Molecules are shown by their SMILES. Structures can show the parent of a compound that is named as a salt.
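Wherever H1.0 immunofluorescence intensity relative to DMSO is given: TDF is a line of transformed human dermal fibroblasts of mesenchymal origin.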
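Wherever cell number relative to DMSO is given: TDF denotes transformed human dermal fibroblasts of mesenchymal origin.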

For the compound `COc1cc2ncnc(Nc3cccc(Cl)c3)c2cc1OC`, the cell number in the experiment with HCC1569 [1] stood at 83.8; with TDF [2], 88. Moreover, the H1.0 immunofluorescence intensity was 99.4 (inactive) in the experiment with TDF [3] and 111 (inactive) in the experiment with HCC1569 [4].
Turning to `COc1cc2c(c(OC)c1OC)-c1c(cc(OC)c(OC)c1OC)C[C@](C)(O)[C@@H](C)C2`, the values for the cell number with HCC1569 [1] and in the experiment on TDF [2] were 100 and 108, respectively. Moreover, the results for the H1.0 immunofluorescence intensity with TDF [3] and in the experiment on HCC1569 [4] were 101 (inactive) and 100 (inactive), respectively.
On to `Nc1ncnc2c1ncn2C1OC(CO)C(O)C1O` (configuration not stated) [Adenosine], for which the cell number with HCC1569 [1] worked out at 107; in the experiment with TDF [2] it was 109. Moreover, the figures for the H1.0 immunofluorescence intensity in the experiment with TDF [3] and in the experiment on HCC1569 [4] were 92.7 (inactive) and 93.6 (inactive), respectively.
The matching figures for `CCCCCC=CCC=CC=CC=CC(SCC(NC(C)=O)C(=O)O)C(O)CCCC(=O)O` (configuration not stated) [N-Acetyl-leukotriene E4]: 103, 102, 92 (inactive) and 100 (inactive).
Turning to `Nc1[nH]nc2nc3ccccc3nc12`, the values for the cell number with HCC1569 [1] and with TDF [2] were 95 and 104, respectively. Further, the H1.0 immunofluorescence intensity in the experiment on TDF [3] is 101 (inactive); in the experiment with HCC1569 [4], 115 (inactive).
In the case of `CC1CCCC(C)N1NC(=O)c1ccc(Cl)c(S(N)(=O)=O)c1` (configuration not stated) [Clopamide], the cell number in the experiment with HCC1569 [1] was found to be 100; with TDF [2] it was 104. Moreover, the results for the H1.0 immunofluorescence intensity in the experiment with TDF [3] and with HCC1569 [4] were 94.9 (inactive) and 104 (inactive), respectively.
As to `CCN1CCN(C(=O)NC(C(=O)NC2C(=O)N3C(C(=O)O)=C(CSc4nnnn4C)CSC23)c2ccc(O)cc2)C(=O)C1=O` (configuration not stated) [Cefoperazone acid], the cell number in the experiment on HCC1569 [1] is 100; in the experiment on TDF [2] it was 103. Also, the figures for the H1.0 immunofluorescence intensity in the experiment with TDF [3] and in the experiment on HCC1569 [4] were 91.9 (inactive) and 102 (inactive), respectively.
As for `O=C([O-])Cc1ccccc1Nc1c(Cl)cccc1Cl.[Na+]` [Diclofenac sodium], the cell number worked out at 109 with HCC1569 [1] and 97.8 with TDF [2]. For the same compound, the H1.0 immunofluorescence intensity in the experiment with TDF [3] was 99.1 (inactive); with HCC1569 [4], 89.9 (inactive).
The matching figures for `COc1c(O)cc2c(c1O)C1OC(CO)C(O)C(O)C1OC2=O` (configuration not stated) [Bergenin]: 99, 107, 91.7 (inactive) and 93.5 (inactive).
`CC(C)=CCC[C@@H](C)[C@H]1CC[C@H]2[C@@H]3CC=C4C[C@@H](O)CC[C@]4(C)[C@H]3CC[C@]12C` [(3beta)-cholesta-5,24-dien-3-ol]: the cell number in the experiment on HCC1569 [1] worked out at 103; in the experiment with TDF [2], 88.8. The results for the H1.0 immunofluorescence intensity with TDF [3] and with HCC1569 [4] were 96 (inactive) and 101 (inactive), respectively.
Turning to `Brc1ccc(C2CN3CCSC3=N2)cc1.O=C(O)C(=O)O` (stereo not drawn) [S(-)-p-Bromotetramisole oxalate], the cell number with HCC1569 [1] and in the experiment on TDF [2] was 107 in each case. Besides, the H1.0 immunofluorescence intensity in the experiment on TDF [3] was 99.6 (inactive); in the experiment on HCC1569 [4], 94.6 (inactive).
In the case of `Oc1cc2c(c(Cl)c1O)CCNCC2c1ccccc1` (configuration not stated), the values for the cell number in the experiment with HCC1569 [1] and with TDF [2] were 99.5 and 87.8, respectively. Moreover, the values for the H1.0 immunofluorescence intensity in the experiment on TDF [3] and with HCC1569 [4] were 85.5 (inactive) and 105 (inactive), respectively.
`NCCS(=O)O` [Hypotaurine]: the cell number in the experiment on HCC1569 [1] and in the experiment on TDF [2] was 106 in each case. Further, the H1.0 immunofluorescence intensity was 96.6 (inactive) in the experiment on TDF [3] and 88.6 (inactive) in the experiment with HCC1569 [4].
Take `OC[C@@H](O)[C@H]1NC[C@@H](O)[C@H]1O` [1,4-Dideoxy-1,4-imino-D-mannitol hydrochloride]: the cell number with HCC1569 [1] came out at 99.9; in the experiment on TDF [2], 104. Also, the values for the H1.0 immunofluorescence intensity in the experiment with TDF [3] and in the experiment with HCC1569 [4] were 87.9 (inactive) and 90.9 (inactive), respectively.
In the case of `COC(=O)C(c1ccccc1Cl)N1CCc2sccc2C1` (configuration not stated) [Clopidogrel], the cell number with HCC1569 [1] came out at 99.8; with TDF [2], 79.7. In addition, the results for the H1.0 immunofluorescence intensity in the experiment on TDF [3] and with HCC1569 [4] were 97.3 (inactive) and 107 (inactive), respectively.
On to `CCCCCCCCC=CCCCCCCCC(=O)OCC(O)COP(=O)(O)O` (configuration not stated) [Lysophosphatidic acid], for which the cell number came out at 101 in the experiment with HCC1569 [1] and 104 in the experiment on TDF [2]. Moreover, the H1.0 immunofluorescence intensity in the experiment on TDF [3] is 96.9 (inactive); in the experiment with HCC1569 [4] it was 105 (inactive).
Consider `CN(CCOc1ccc(CC2SC(=O)NC2=O)cc1)c1ccccn1.O=C(O)C=CC(=O)O` (configuration not stated) [Rosiglitazone maleate], for which the cell number came out at 103 with HCC1569 [1] and 113 in the experiment with TDF [2]. The H1.0 immunofluorescence intensity is 92.5 (inactive) in the experiment on TDF [3] and 101 (inactive) in the experiment with HCC1569 [4].
Regarding `CC(C)NCC(O)c1ccc(NS(C)(=O)=O)cc1.Cl` (racemic), the cell number in the experiment on HCC1569 [1] stood at 108; in the experiment with TDF [2], 100. In addition, the values for the H1.0 immunofluorescence intensity with TDF [3] and in the experiment with HCC1569 [4] were 92.6 (inactive) and 99.1 (inactive), respectively.
With `CCCCCC(O)CCC1C(O)CC(=O)C1CCCCCCC(=O)O` (configuration not stated) [13,14-Dihydro-prostaglandin E1], the cell number in the experiment with HCC1569 [1] was found to be 97.1; with TDF [2] it was 104. The H1.0 immunofluorescence intensity in the experiment on TDF [3] is 94.9 (inactive); in the experiment with HCC1569 [4], 103 (inactive).
As for `CC(NC(=O)C(C#N)=Cc1ccc(O)c(O)c1)c1ccccc1` (configuration not stated) [Tyrphostin AG 527], the cell number turned out to be 91.2 with HCC1569 [1] and 89.2 with TDF [2]. For the same compound, the results for the H1.0 immunofluorescence intensity in the experiment on TDF [3] and in the experiment on HCC1569 [4] were 87.7 (inactive) and 107 (inactive), respectively.
As for `CCCCCCCCCCCC(=O)O` [Dodecanoic acid], the results for the cell number in the experiment with HCC1569 [1] and with TDF [2] were 100 and 102, respectively. In addition, the H1.0 immunofluorescence intensity in the experiment with TDF [3] is 103 (inactive); in the experiment with HCC1569 [4], 101 (inactive).
Turning to `CC(C)(C)C1(O)CCN2CC3c4ccccc4CCc4cccc(c43)C2C1.Cl` (single isomer, unassigned; (+)) [(+)-Butaclamol.HCl], the cell number is 106 in the experiment with HCC1569 [1] and 108 in the experiment on TDF [2]. Moreover, the figures for the H1.0 immunofluorescence intensity in the experiment with TDF [3] and with HCC1569 [4] were 95.7 (inactive) and 100 (inactive), respectively.
On to `CC12C=Cc3occc3C1CCC13CC(=O)C(CCC12)C3` (configuration not stated) [16-Oxokahweol], for which the cell number with HCC1569 [1] was 97.7; in the experiment on TDF [2] it was 98.5. The H1.0 immunofluorescence intensity in the experiment with TDF [3] was 91.4 (inactive); in the experiment with HCC1569 [4], 99.3 (inactive).
